# Measurements published in PubChem BioAssay AID588519 (ICCB-Longwood Screening Facility, Harvard Medical School, 2011).
# Hit rate of the full screen: of about 150,000 compounds, about 1,000 (0.67%) were called active. No stated cut-off is given here; in the data, active means % elongation below about 90%; inactive means the rest, inconclusive results apart. The entries come from a sample that favours actives as a whole.
# Target: Genome polyprotein (Poliovirus type 1 (strain Mahoney)) (UniProt P03300)
# Sequence (P03300 1749-2209 limits assumed): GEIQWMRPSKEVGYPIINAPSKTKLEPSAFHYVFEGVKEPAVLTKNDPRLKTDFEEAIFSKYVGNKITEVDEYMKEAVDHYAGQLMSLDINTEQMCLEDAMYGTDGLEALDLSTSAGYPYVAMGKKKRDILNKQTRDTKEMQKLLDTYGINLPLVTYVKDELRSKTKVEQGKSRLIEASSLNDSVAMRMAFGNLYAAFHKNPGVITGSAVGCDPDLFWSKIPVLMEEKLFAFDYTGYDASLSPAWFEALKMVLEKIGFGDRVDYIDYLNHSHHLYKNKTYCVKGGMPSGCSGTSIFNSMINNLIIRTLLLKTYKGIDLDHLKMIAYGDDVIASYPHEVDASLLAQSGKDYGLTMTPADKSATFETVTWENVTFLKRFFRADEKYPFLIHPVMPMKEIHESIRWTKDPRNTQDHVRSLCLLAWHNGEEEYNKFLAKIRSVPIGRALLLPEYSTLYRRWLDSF
# Assay: inhibitors of poliovirus polymerase RNA elongation – biochemical, fluorescence polarization, total intensity, primary screen (AID 588519); on z-score: compound at 16.7 µg/mL
# Conditions: stronger effect = lower value; for % elongation: compound at 16.7 µg/mL; for z-score: measured here: FP z-score
# [1] = measured here: total intensity read-out
SMILES,% elongation,z-score,% elongation [1]
Cc1nc(N(CC(=O)OC2CC(C)CCC2C(C)C)S(=O)(=O)c2ccc(N)cc2)c(C)n1N (centres undefined),102% (inactive),0.1,92%
O=C(CSc1nc2c(c(=O)[nH]1)CN(Cc1ccc(F)cc1)CC2)Nc1ccccc1Cl,-15% (active),-8.9,19%
O=C(Nc1ccc(S(=O)(=O)C(F)F)cc1)c1cccnc1N1CCCC1,102% (inactive),-0.3,104%
CCn1c2ccccc2c2cc(CN3CCN(Cc4cccc(Cl)c4)CC3)ccc21,103% (inactive),0.1,108%
Cc1cc(C)c(C(N)=O)c(SCC(=O)Nc2c(C)n(C)n(-c3ccccc3)c2=O)n1,103% (inactive),0.1,97%
O=C1CCC(=O)N1C(c1ccccc1)c1ccccc1,104% (inactive),0.6,103%
C/C(=N\c1ccccn1)C1=C(O)c2ccccc2C1=O,98% (inactive),-1,97%
N#CCCn1c(SCC(=O)NCCSc2ccc(Cl)cc2)nc2ccccc21,101% (inactive),-0.2,104%
C=CCn1ccc2c(OCC(=O)c3ccccc3)cccc2c1=O,104% (inactive),0.6,101%
O=C1Nc2ccccc2N(c2ccccc2)N1,101% (inactive),0.4,105%
O=C(CSc1nnc(-c2ccncc2)n1-c1ccccc1)Nc1ccccc1,100% (inactive),-0.8,96%
Cc1ccc(NC(=S)Nc2ccc(C)cc2)cc1,76% (active),-4.1,82%
O=C(O)CCCN1C(=O)/C(=C2\SC(=S)N(CCCC(=O)O)C2=O)SC1=S,88% (active),-4.7,86%
CC(NC(=O)Nc1cccnc1)N1C(=O)C2C3C=CC(C3)C2C1=O (centres undefined),100% (inactive),-0.4,103%
CC(C)NC(=O)CCc1c[nH]c2ccccc12,62% (active),-4.7,68%
COc1ccccc1CNC(=O)CS(=O)(=O)c1cccc2nsnc12,105% (inactive),-0.4,112%
N#Cc1c(N)n(Cc2ccc(Cl)cc2)c2nc3ccccc3nc12,75% (active),-4.3,85%
CC(C)(C)c1ccc(C(=O)NCCn2c(N)c(C#N)c3nc4ccccc4nc32)cc1,107% (inactive),0.5,112%
O=C(Cc1ccccc1)Nc1sc2c(c1C(=O)Nc1ccc(Br)cc1)CCC2,102% (inactive),-0.1,106%
CCn1c2ccccc2c2cc(P(=S)(OC)OC)ccc21,81% (active),-2.3,86%
O=C(Oc1ccc(Br)cc1)c1ccco1,101% (inactive),-0.3,105%
Cc1ccc(Cn2nc(C)c(/C=C/C(=O)OCc3nc4ccccc4c(=O)n3CC#N)c2C)cc1,108% (inactive),0.9,119%
CC(C)(C)CNC(=S)NN,98% (inactive),-0.9,101%
O=C(NC1CCCCC1)c1ccc(-n2ccc3ccccc32)s1,100% (inactive),-0.2,101%
COc1ccc(-c2cc(C(=O)Nc3sc4c(c3C(N)=O)CCCC4)no2)cc1,100% (inactive),-0.5,102%

SMILES,% elongation,z-score,% elongation [1]
CCC(C)NC(=O)C1c2ccccc2C(=O)N1Cc1ccccc1 (centres undefined),102% (inactive),0.2,102%
Cc1ccc2nc(C)cc(Nc3ccccc3)c2c1,101% (inactive),-0.1,105%
O=C(Nc1ccc(Cl)cc1Cl)C1CC(=O)N(C2CCCCC2)C1 (centres undefined),105% (inactive),0.2,102%
Nn1c(SCC(=O)Nc2ccc(S(=O)(=O)N3CCCC3)cc2)nnc1-c1ccccc1,76% (active),-5.5,80%
O=C(CSc1ccc(Br)cc1)c1ccco1,97% (inactive),-0.9,89%
Cc1ccc(CSc2oc(-c3cccs3)nc2S(=O)(=O)c2ccc(C)cc2)cc1,108% (inactive),0.8,109%
NC(=O)c1cccc(N2C(=O)c3ccccc3C2=O)c1,105% (inactive),0.2,102%
CNC(=O)c1sc(NCc2ccccc2OC)nc1C,80% (active),-3.1,89%
CCOc1cc(C2C(C(=O)OC)=C(C)NC3=C2C(=O)c2ccccc23)ccc1O (centres undefined),112% (inactive),0.2,113%
Cc1ccc(-n2c(=O)c3cccnc3n2CC(=O)Nc2ccccc2C(F)(F)F)cc1C,110% (inactive),0.2,105%
CCOC(=O)c1c(NC2=CC(=O)CCC2)sc2c1CCCCC2,107% (inactive),0.6,112%
COC1CC(O[C@@H]2[C@H](C)[C@H](OC3OC(C)CC(N(C)C)C3OC(C)=O)[C@H](C)CC3(CO3)C(=O)[C@@H](C)C(OC(C)=O)[C@H](C)[C@H](C)OC(=O)[C@@H]2C)OC(C)C1OC(C)=O (some centres undefined),100% (inactive),0.2,103%
CS(=O)(=O)Nc1ccc2c(c1)COC2=O,102% (inactive),0,102%
Nc1nnc(-c2ccc(Cn3c(-c4cncs4)nc4ccccc43)cc2)s1,63% (active),-5.6,75%
CS(=O)(=O)C1=NSC2=NC(=O)/C(=C\c3ccco3)C(=N)N21,66% (active),-10.9,23%
O=C(O)CSc1nnc(-c2ccccc2)n1-c1ccccc1,101% (inactive),-0.2,102%
Cc1ccc(O)c(NC(=O)c2cccs2)c1,99% (inactive),-0.7,108%
O=C(CC12CC3CC(CC(C3)C1)C2)Nc1noc2ccccc12,101% (inactive),-0.1,102%
O=C(CCc1nc(CN2CCN(S(=O)(=O)c3ccc(F)cc3)CC2)no1)N1CCCCC1,109% (inactive),0.3,112%
CCSc1nsc(SCC)c1C(=O)O,88% (active),-1.5,96%
CC(C)(C)NC(=O)C1N(C2CC2)C(=O)C2C(C(=O)NCc3ccccc3)C3C=CC21O3 (centres undefined),103% (inactive),0.3,104%
CCOC(=O)c1cnc2c(C)cc(C)cc2c1Nc1ccc(N2CCOCC2)cc1,107% (inactive),0.5,110%
C#CCN1CCS(=O)(=O)CC1,100% (inactive),-0.3,103%
O=C1Cc2ccccc2C(=O)N1Cc1ccccn1,85% (active),-1.9,83%
COC(CNC(=O)c1ccc2c(c1)N(Cc1cc(C)ccc1C)C(=O)c1ccccc1S2=O)OC (centres undefined),99% (inactive),-1.1,103%

SMILES,% elongation,z-score,% elongation [1]
Cc1cc(C(=O)COc2ccc(-n3ccnc3)cc2)c(C)n1-c1ccc2c(c1)OCO2,103% (inactive),0.1,107%
CCN(CC(=O)Nc1ccc(S(=O)(=O)N2CCCC2)cc1)CC(=O)Nc1cccc(OC)c1,89% (active),-1.2,88%
CSC(=S)Nc1ccc(C)cc1,100% (inactive),0.1,104%
CC(C)(C)C1C/C(=C/c2ccco2)C(=O)/C(=C/c2ccco2)C1 (centres undefined),76% (inactive),-3.3,189%
CCSc1nnc(NC(=O)/C=C/c2ccc3c(c2)OCCO3)s1,85% (active),-3.6,91%
CSc1ccc(/C=N/NC(N)=S)cc1,98% (inactive),-0.7,63%
CCc1nc(NCc2ccccc2)c(C#N)c2c1COC(C)(C)C2,107% (inactive),0.4,112%
Cc1cc(SCc2ccccc2)nc2ccccc12,103% (inactive),0.4,102%
CC(=O)Nc1ccc(NC(=O)C(C)OC(=O)Cc2c[nH]c3ccccc23)cc1 (centres undefined),105% (inactive),0,108%
CCc1c(C)sc(NC(=O)c2cccs2)c1C(N)=O,74% (active),-2.8,79%
O=C(CSc1ccccc1)c1ccccc1,79% (active),-2.3,75%
CC(=O)Nc1nc2ccccc2n1Cc1ccc(C)cc1,100% (inactive),-0.7,102%
COc1ccc(NC(=S)N2CCCCC2)cc1,100% (inactive),-0.3,108%
COc1ccc(O)c(C(=O)c2cnn(C(=O)c3ccc4c(=O)n5c(nc4c3)CCC5)c2)c1,104% (inactive),0.1,108%
O=C(COC(=O)C1CCC(=O)N1)Nc1nc(-c2ccccc2)cs1 (centres undefined),101% (inactive),-0.2,104%
Cc1cc(=O)[nH]c(SC(C)C(=O)NC2CCCCC2)n1 (centres undefined),99% (inactive),-0.4,103%
COC(=O)c1sc(C)cc1OC(=O)c1ccc(OC)cc1,99% (inactive),-0.2,100%
COC(=O)Cc1cnc(NC(=O)CSc2nc(C(C)C)cc(=O)[nH]2)s1,102% (inactive),0.3,100%
NCC1OC(OC2C(N)CC(N)C(O)C2O[C@@H]2O[C@H](CO)[C@H](O)C2O)C(N)C(O)C1O (some centres undefined),99% (inactive),-0.1,103%
COc1cc(OC)c(N(C)C(=O)c2ccc3c(=O)n4c(nc3c2)CCCCC4)cc1Cl,105% (inactive),0.9,109%
CC(=O)Nc1ccccc1NC(=O)CN(C)S(=O)(=O)c1ccccc1,100% (inactive),0,103%
NC[C@@H]1O[C@H](O[C@@H]2[C@@H](CO)OC(O[C@@H]3[C@@H](O)[C@H](N)C[C@H](N)[C@H]3OC3O[C@H](CN)[C@@H](O)[C@H](O)[C@H]3N)[C@@H]2O)[C@H](N)[C@@H](O)[C@@H]1O (some centres undefined),87% (active),-1.4,78%
CSc1nc(=O)n(Cc2ccccn2)c2c1CCC2,101% (inactive),0.1,104%
